Screens as filed in PubChem.
KDM5B inhibitor = inhibitors of human KDM5B histone demethylase; AID 1347165; Potency, µM (top dose mostly 57.7 µM), actives largely listed as inhibitors; Q9UGL1; KDM5B demethylase, FDH-coupled NADH fluorescence (FDH is formaldehyde dehydrogenase); hit rate 2.6% among 220,000; active = well fitted inhibition curve with a large enough effect; also: 0% is about no effect; nearly all actives have a fitted effect of over 70% in size
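Here, H3K4me3 peptide (12.5 µM in substrate mix) is demethylated by KDM5BΔAP, 200 nM final, after 10 min compound exposure. Formaldehyde product is coupled through FDH (0.25 U/mL in mix) to NADH fluorescence; 30-min ΔRFU feeds dose-response curves.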
* marks the source's active call; other numbers are inactive results; i = inactive. This is one part of a sample in which hits are shown more often than they occur. Potency is read from the fitted curve at half-maximal effect.

SMILES | KDM5B inhibitor
CCS(=O)(=O)N1CCC(Oc2ncccc2C(=O)N(C)C)C1 (stereo not given) | i
CCc1ccc(-c2n[nH]c(=O)c3ccccc23)cc1 | i
O=C(N[C@H](C1CCNCC1)C1CC(O)C1)c1cccc(=O)[nH]1 (stereo not given in full) | 22µM*
Cc1ccc(CNC(=O)c2sc3nc4n(c(=O)c3c2C)CCCCC4)cc1 | i
COC(=O)[C@H]1CN(C(=O)NC(C)C)CCN1C(=O)C1CCCCC1 | i
Clc1ccc(Nc2cnc3ccc(-c4ccccc4)nn23)nc1 | i
Cc1cnc(CC2CCN(C(=O)C3CC3)C2)n1C(C)C (stereo not given) | i
Cn1c(=O)[nH]c2nnc(-c3ccc(Cl)c(Cl)c3)nc2c1=O | i
Cc1ccc(S(=O)(=O)NC(C)CN2CCOCC2)c(Br)c1 (stereo not given) | i
Cc1ccc(-c2noc(Cn3cnc4scc(-c5ccc(C)cc5)c4c3=O)n2)cc1 | i
COc1cccc(Nc2ncc3c(n2)C(C)(C(=O)NC2CCN(C)CC2)CC3)c1 (stereo not given) | i
COc1ccc(-c2ccc3c(c2)C(=O)N2CCN(C(=O)COc4ccccc4)C[C@@H]2C(=O)N3)cc1 | 28µM*
Cc1ccc(NC(=O)C2CCC(=O)N2C(=O)OCc2ccccc2)cc1 (stereo not given) | i
O=C(c1cc2ccccc2oc1=O)N1CCSC1c1ccccc1Cl (stereo not given) | i
CCCS(=O)(=O)N1CC(F)(F)C[C@H]1c1nc(-c2cccnc2)no1 | i
O=[N+]([O-])c1ccc(OCc2cc(Cl)c3c(c2)OCCO3)cc1 | i
Cc1ccc(NC(=O)C2CCCN(C(=O)c3ccccc3)CCC(=O)NCC2)cc1 (stereo not given) | i
Cc1cc(F)ccc1NC(=O)c1cnc2c(c1)N(C(=O)CCc1ccccc1)CCC2 | i
Cc1ccc(NC(=O)CN2C(=O)NC3(CCS(=O)(=O)CC3)C2=O)cc1 | i
Cc1nc2ncccn2c1C(=O)N1CCC(c2[nH]ncc2-c2ccccc2)CC1 | 28µM*
Cc1ccccc1C(=O)NC1CCCC(C)C1 (stereo not given) | i
COc1cc(Cl)ccc1OC(=O)c1cn(-c2ccccc2OC)c(=O)c2ccccc12 | i
COc1ccc2c(C)c(-c3nc(C4CCOC4)no3)oc2c1 (stereo not given) | 32µM*
N#CC1CCN(C(=O)c2nc(-c3cccc(C(F)(F)F)c3)c3ccccn23)CC1 | 14µM*
O=C(NNC(=O)c1ccncc1)Nc1ccccc1 | i
SMILES | KDM5B inhibitor
O=S(=O)(Cc1csc(Cc2ccccc2)n1)Cc1ccccc1F | i
COc1ccccc1C(=O)COC(=O)C1(c2ccc(F)cc2)CCCC1 | i
Cc1nn(-c2ccc(N3CCOCC3)nn2)c(C)c1CCC(=O)NCCc1ccco1 | i
CC1CCN(c2nc3nonc3nc2Nc2cccc(Cl)c2)CC1 | i
CCc1ccccc1NC(=O)Cc1ccc(-n2c(C)nc3cccnc32)cc1 | i
COc1ccc(C=O)cc1OCc1ccc(F)cc1Cl | i
Cc1cccc(-c2cccc3c4c([nH]c23)[C@@H]2C[C@H](N(C)C(=O)c3ccccc3C)[C@H]([C@H](C)O)C(=O)N2CC4)c1 | i
CCN(CC)c1ccc2cc(-c3nnc(Nc4ccc(C)cc4)s3)c(=O)oc2c1 | i
CCCNC(=O)C(C)NC(=O)Cc1coc(-c2ccccc2)n1 (stereo not given) | i
O=c1ncn(CC2CC2)c2ccc(-c3ccc(F)cc3)nc12 | 35µM*
CCn1nnc2cc(C(=O)Nc3ccc(OC)cc3)ccc21 | i
Nc1nc(Nc2cccc(C(F)(F)F)c2)sc1C(=O)c1ccccc1 | i
COc1cccc(CN2Cc3nc(-c4ccc(F)cc4)ccc3OCC2=O)c1 | i
COc1cccc(Nc2ncc(-c3cccnc3)c3c2OCC3)c1 | 32µM*
CCc1cccc(NC(=O)C2CCN(S(=O)(=O)c3ccc(Br)s3)CC2)c1 | i
COc1ccc(-c2ccnc(N[C@H]3CO[C@H]4[C@@H]3OC[C@@H]4NC(=O)Nc3cccc(C#N)c3)n2)cc1 | 25µM*
CC(Sc1ncnc2nc[nH]c12)C(=O)NCCc1c[nH]c2ccccc12 (stereo not given) | i
O=C(CCn1ccn2nc3c(c2c1=O)CCCC3)Nc1ccc(F)cc1 | i
CCNc1ncnc2c1CN(C1CCCNCC1)C(=O)CN2C (stereo not given) | i
COCC(C)NS(=O)(=O)c1ccc(NC(=O)c2nc(-c3ccccc3)oc2C)cc1 (stereo not given) | i
CCOc1cc(=O)n2c(c1C(=O)Nc1cc(OC)c(OC)c(OC)c1)CCCC2 | i
O=C(C1CCC1)N1CCC(c2noc(CO)n2)C1 (stereo not given) | i
Cc1ccc(C(=O)N2CCCC(n3cc(-c4nc(-c5ccccc5)no4)nn3)C2)cc1 (stereo not given) | i
COc1cccc([S+](=O)([O-])N2CCC3(CC2)CNC(=O)c2ccccc2O3)c1 | i
CC(C)c1ccc(CC(=O)N2CCCc3ncc(C(=O)NCCc4ccccc4)cc32)cc1 | i
SMILES | KDM5B inhibitor
COc1ccccc1-c1cc(C(=O)NCc2cccnc2)nn2cccc12 | i
COc1ccc(S(=O)(=O)N2CC(Oc3ccccc3-c3noc(C)n3)C2)cc1 | i
COc1cccc(-c2nccc3c(=O)cc(N(C)C)oc23)c1 | 32µM*
CN(Cc1ccsc1)C(=O)CCc1ccccc1 | i
O=C(c1ccccc1F)N1CCC(n2cc(-c3nc(-c4ccccc4)no3)nn2)C1 (stereo not given) | i
CCc1ccccc1NC(=O)COCc1cc(-c2ccco2)on1 | i
Cc1ccc(CNC(=O)CC2CCCN(c3cnn(C)c(=O)c3)C2)cc1C (stereo not given) | i
COc1ccc(Cc2nc3nccc(-c4cccc(OC)c4)n3n2)cc1 | 20µM*
CCCCc1ccc(NC(=O)Nc2cccnc2)cc1 | i
COc1ccc(NC(=O)c2cc3c(=O)[nH]c(C)cn3n2)cc1OC | i
CCn1cc(C(=O)N2CCC3(CC2)CN(c2ccncn2)CC3CO)cn1 (stereo not given) | i
Cn1ncc2c(C(=O)N3CCC(C#N)CC3)cc(-c3cc(Cl)cc(Cl)c3)nc21 | i
Cn1nc(CC(=O)N2CCOCC2)c2ccccc2c1=O | i
Cc1cn2nc(-c3nc(C4CCCN(C(=O)c5cccs5)C4)no3)cc2c(=O)[nH]1 (stereo not given) | i
Cc1ccccc1Cn1cnc(NC(=O)c2cc(S(=O)(=O)N3CCCC3)c(Cl)cc2Cl)n1 | i
CC1C=CC(C)N1c1ncnc2c1CN(C1CCNC1)C(=O)CN2C (stereo not given) | 89µM*
c1coc(CN2CC[C@H](c3nnc(-c4ccncc4)o3)C2)c1 | i
CCn1nccc1C(=O)N1CCC(N2C(=O)C(OC)C23CCOCC3)CC1 (stereo not given) | i
COc1ccccc1NC(=O)Nc1nc(CC(=O)NCCC(C)C)cs1 | i
COc1ccc(-c2noc([C@@H]3CCCN3C(=O)Cc3ccccc3)n2)cc1 | i
COC(=O)[C@@H]1Cc2ncn(Cc3ccc(OC)cc3)c2CN1C(=O)CC(C)(C)CC(=O)O | i
COc1cccc(Nc2ccc3c(n2)C(C)(C(=O)NCc2ccco2)CN(C)C3)c1 (stereo not given) | 28µM*
O=C(Nc1ccc(F)cc1)c1c[nH]c2cccnc12 | i
COc1cccc(C(=O)N2CC(Oc3cccc(-c4nc(-c5ccccc5)no4)c3)C2)c1 | i
CCONC(=O)C(C)Sc1ccccc1 (stereo not given) | i
Cc1cccc(N(C)C(=O)Cn2ccn3nc(-c4ccc(F)cc4)c(CO)c3c2=O)c1 | i
CC(C)C(c1ccc(O)cc1)c1ccc(O)cc1 | i
